This is part of a sample that, as a whole, favours compounds with a hit. Of some 83,000 tested, about 20% had one in any assay.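 Step 1: grow cells in 96-well plates. Step 2: add test compound at a single concentration. Step 3: incubate 48 h. Step 4: record percent growth.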 Unmarked numbers belong to inactive results. The source made the active and inactive calls. How the source made its calls: active means growth percent below 10; inactive means the rest.
System: HL-60(TB) leukemia
Assay: NCI-60 one-dose screen, 48 h (100 = growth as untreated, 0 = no growth, -100 = all killed)
Conditions: 10 µM unless noted

| Structure (SMILES) | growth |
| --- | --- |
| COc1ccc(-c2nc(Nc3ccccc3S(N)(=O)=O)c3ccccc3n2)cc1 | 88.5% |
| CN(C)CCOc1ccc(C(=O)C2[C@H](c3ccc(Cl)cc3)[C@@H](c3ccccc3)NC23C(=O)Nc2ccc(Br)cc23)cc1 (some centres not stated) | -60.6% (active) |
| CC1=C(C)C(=O)C(N2CCSCC2)=CC1=O | 89.3% |
| CC(C)CN1C(=O)/C(=C\C(=O)c2cc3ccccc3oc2=O)c2ccccc21 | 96.1% |
| O=C(CSc1nc2ccccc2c(=O)n1-c1ccc(Cl)cc1)Nc1ccc(-c2nc3ccc([N+](=O)[O-])cc3[nH]2)cc1 | 85.7% |
| CN1CCN(C(=O)CCN(C(=O)Oc2cc3c(c4ccccc24)[C@H](CCl)CN3C(=O)c2cc3cc(OCCCN4CCC4)ccc3[nH]2)[C@H]2CCSSC2)CC1 | -56.7% (active) |
| N#Cc1ccc(C(=O)CSc2nc3c(c(Nc4ccc(S(N)(=O)=O)cc4)n2)CCC3)cc1 | 101% |
| CC1=C(C)C(=O)C(NCCN2CCOCC2)=C(Br)C1=O | -24.9% (active) |
| N#Cc1c(NC(=O)c2ccc(C(O)(C(F)(F)F)C(F)(F)F)cc2)sc2c1CCC(=O)C2 | -23.4% (active) |
| Cc1ccc(C(SCCNCc2cc(N(C)C)ccn2)(c2ccccc2)c2ccccc2)cc1 | -40.9% (active) |
| COc1ccc(-c2nc(SCC(C)C)nc(NCCc3c[nH]c4ccccc34)c2C#N)cc1 | 63.2% |
| O=C(CCN1C(=O)/C(=C/c2ccc(F)cc2)SC1=S)N1CCOCC1 | 86.4% |
| COc1cc(C2CC(c3ccc(F)cc3)=Nc3c(N)nc(N)nc3N2)ccc1Oc1nc(Nc2ccc(F)cc2)nc(N(C)C)n1 (configuration not stated) | 14.4% |
| O=C1CCC(N2Cc3cc(NC(=O)COc4ccccc4)ccc3C2=O)C(=O)N1 (configuration not stated) | 6.3% (active) |
| CC(=O)c1c2c(c3ccc4c5ccccc5ccc4n13)C(=O)c1ccccc1C2=O | 94.2% |
| CCN1C(=O)N(CC)C2NNC(Sc3c(C(=O)O)c4ccccc4n(C4CCCC4)c3=O)=NC21 (configuration not stated) | -9.96% (active) |

| Structure (SMILES) | growth |
| --- | --- |
| CN(C)c1nc(NCCNS(=O)(=O)c2ccc(C(=O)/C=C/c3ccc(C(F)(F)F)cc3)cc2)nc(Nc2ccc(F)cc2)n1 | -21.8% (active) |
| CN(C)c1ccnc(NCCCSC(c2ccccc2)(c2ccccc2)c2ccccc2)c1 | -59% (active) |
| NS(=O)(=O)c1ccc(CCNC(=O)CSc2ccc(-c3ccc(Br)cc3)nn2)cc1 | 55.4% |
| O=C(Cn1nc(-c2ccccc2)ccc1=O)NN1C(=O)c2ccccc2C1=O | 101% |
| CC1(C)CC[C@]2(C(=O)O)CC[C@]3(C)C(=CCC4[C@@]5(C)C[C@@H](O)[C@@H]6OC(c7ccc(F)cc7)OC[C@@]6(C)C5CC[C@]43C)C2C1 (some centres not stated) | 3.11% (active) |
| O=C(CSc1nnc(-c2ccc(-c3nc4ccccc4[nH]3)cc2)o1)Nc1ccc(Br)cc1 | 43.1% |
| O=C1Nc2ccc(F)cc2/C1=C/c1cccc(OCc2ccccc2)c1 | -17.4% (active) |
| CCOC(=O)CNC(=O)CN(Cc1ccccc1)C(=O)[C@@]1(C)CCC[C@]2(C)[C@H]3C[C@H]4C(C(C)C)=C[C@]3(CC[C@H]21)[C@@H]1C(=O)OC(=O)[C@@H]14 | 9.46% (active) |
| CCOc1ccccc1NC(=O)N/C(N)=N/c1nc2ccccc2s1 | -23.4% (active) |
| COc1ccc(-c2ccc(/C=N/NC(=O)c3[nH]c4ccc(Br)cc4c3-c3ccccc3)s2)cc1 | 95.6% |
| COc1ccc(OC)c(-c2cc(-c3c[nH]c4ccccc34)nc(N)c2C#N)c1 | -32.2% (active) |
| C#CCN(C)CCCOc1ccc(N(CC)C(=O)c2cc(C(C)C)c(O)cc2O)cc1Cl | -63.8% (active) |
| O=C1NC(=S)S/C1=C\c1cn(-c2ccccc2)nc1-c1ccc([N+](=O)[O-])cc1 | 9.92% (active) |
| Cc1ccc(/C=C/C(=O)c2ccc(S(=O)(=O)NCCNc3nc(N(C)C)nc(N4CCOCC4)n3)cc2)cc1 | 30.7% |
| CC[C@]12C=CCN3CC[C@]4(C(=C(C(=O)OC)C1)Nc1cc(OC)c([C@@H]5[C@H]6O[C@H]6[C@@]6(CC)CC(C(=O)OC)=C7Nc8cc(OC)ccc8[C@@]78CCN5[C@@H]68)cc14)[C@@H]32 | 25% |
| COc1cc(C2CC(c3ccc(Oc4ccc(Cl)cc4)cc3)=NN2c2nc(-c3ccc(Cl)cc3)c(C#N)c(N3CCOCC3)n2)cc(OC)c1OC (configuration not stated) | 102% |

Source: PubChem BioAssay (NCI)
